This is an account of results in PubChem BioAssay (NCATS).

Assay [1] deals with Galactokinase (Homo sapiens) (UniProt P51570). Put plainly: qHTS Validation Assay for Inhibitors of Human Galactokinase (GALK) (AID 493189). The gist of the method: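 Compounds were pin-transferred into ATP buffer, then GALK-galactose mix was added (final 5 nM enzyme, 100 uM galactose, 35 uM ATP). After 1 h at room temperature, remaining ATP was measured luminescently.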
(qHTS replaces the single test concentration by a dilution series.)

The nature of assay [2]: Validation screen for small molecules that induce DNA re-replication in SW480 colon adenocarcinoma cells (AID 504364). The gist of the method: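 Cells are treated 48 hr with test compound, stained 40 min with Hoechst at 37 C, and scanned for nuclear fluorescence; compounds inducing re-replication increase nuclei with elevated intensity.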
In assay [3] the target is Peptidyl-prolyl cis-trans isomerase NIMA-interacting 1 (Homo sapiens) (UniProt Q13526). Put plainly: qHTS Validation Assay to Find Inhibitors of Pin1 (AID 504536; active = well fitted inhibition curve with a large enough effect in the polarisation, with a control signal flat, not every such curve was filed as active; the % refers to the polarisation; also: potency is read from the fitted curve at half-maximal effect). The gist of the method:
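Fluorescence polarization competition: compounds (titration) displace HiFluor-488-labeled Pin1-1b peptide from Pin1 (0.3 uM final) in pH 7.5 HEPES buffer with DTT, 10 min at room temperature; %Activity normalized to no-enzyme wells, curves fitted.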

Assay [4] has as its target Phosphoglycerate kinase, glycosomal (Trypanosoma brucei brucei) (UniProt P07378). Put plainly: qHTS Validation Assay to Find Inhibitors of Phosphoglycerate Kinase (AID 504547). Also: potency is read from the fitted curve at half-maximal effect. The gist of the method: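 PGK activity was coupled to GAPDH (100nM final), which generates the unstable substrate 1,3-bisphosphoglycerate in-well. Reactions ran 60 minutes at room temperature in 100mM TEA pH 7.6, 5mM MgCl2, 0.01% Tween-20, then Kinase-Glo Plus luminescence was read.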

Assay [5] addresses phosphoglycerate mutase (Leishmania major) (UniProt Q4Q090). Kind of assay: qHTS Validation Assay to Find Inhibitors of Phosphoglycerate Mutase (AID 504548). Also: series mostly up to about 58 µM. The note with it: Potency: inhibition qHTS. The method in brief:
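Lm PGAM 1.25nM final; 100 mM TEA pH 7.6, 5 mM MgCl2, 0.01% Tween-20; 45 min RT; Kinase-GloPlus, 10 min; end-point luminescence. Enzyme-free wells as negative controls.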

Assay [6] concerns the target Ubiquitin carboxyl-terminal hydrolase 1 (Homo sapiens) (UniProt O94782). Kind of assay: Inhibitors of USP1/UAF1: Pilot qHTS (AID 504865). Also: nearly all actives have a fitted effect of over 35% in size. Also: potency is read from the fitted curve at half-maximal effect. The gist of the method: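 Kinetic fluorescence assay: 1nM USP1/UAF1, 15 min compound preincubation, then 150nM Ub-Rho; 480/540 nm.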
The nature of assay [7]: qHTS for Inhibitors of ATXN expression: Validation of Cytotoxic Assay (AID 588349).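 Also: cells exposed to compound for 72 hr.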 The gist of the method:
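HEK293, compound dose series, 72 hr / 37 degrees C; viability via CellTiter Glo (intracellular ATP).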

Assay [8] is described as follows: qHTS for Inhibitors of ATXN expression: Validation (AID 588378). Also: nearly all actives have a fitted effect of over 75% in size. Also: potency is read from the fitted curve at half-maximal effect. The method in brief:
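Validation of ATXN2 expression inhibitors uses a cell-based luciferase fusion reporter in HEK293 cells, with 24 h compound exposure and paired viability (fluorescence) and reporter (luminescence) end-point reads.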

Assay [9] is described as follows: Inducers of the Endoplasmic Reticulum Stress Response (ERSR) in human glioma: Validation (AID 504836). The method in brief:
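Stably transfected U87-MG glioma cells carrying a GRP78-based luciferase sensor; 16 h compound incubation. Luminescence end-point read 10 min after Bright-Glo addition at room temperature.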

A number with no mark means an inactive call. Inconclusive results are not listed. Activity calls are given as the source filed them. Unless noted, calls follow the shape of the dose curve; as a rule, active = well fitted curve in the direction sought with a large enough effect; inconclusive = small, poorly fitted or top-dose-only effect, or another doubt; inactive = no such curve, though single readings can be large; an effect the other way counts as inactive or inconclusive.

Chain of Phosphoglycerate kinase, glycosomal (Trypanosoma brucei brucei) (P07378 whole entry, looked up): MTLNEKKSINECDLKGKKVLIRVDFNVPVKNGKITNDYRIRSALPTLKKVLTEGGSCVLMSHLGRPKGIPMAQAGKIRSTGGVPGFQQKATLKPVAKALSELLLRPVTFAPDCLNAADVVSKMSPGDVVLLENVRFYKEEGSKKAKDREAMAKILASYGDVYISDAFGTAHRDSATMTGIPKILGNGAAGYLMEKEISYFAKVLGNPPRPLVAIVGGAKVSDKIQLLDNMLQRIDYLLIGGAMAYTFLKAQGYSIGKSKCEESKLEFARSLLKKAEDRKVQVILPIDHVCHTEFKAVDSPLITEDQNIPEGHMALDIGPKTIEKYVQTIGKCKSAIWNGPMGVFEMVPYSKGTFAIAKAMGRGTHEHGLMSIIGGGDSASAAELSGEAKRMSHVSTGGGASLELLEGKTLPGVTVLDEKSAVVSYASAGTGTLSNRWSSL
Chain of Galactokinase (Homo sapiens) (P51570 whole entry, looked up): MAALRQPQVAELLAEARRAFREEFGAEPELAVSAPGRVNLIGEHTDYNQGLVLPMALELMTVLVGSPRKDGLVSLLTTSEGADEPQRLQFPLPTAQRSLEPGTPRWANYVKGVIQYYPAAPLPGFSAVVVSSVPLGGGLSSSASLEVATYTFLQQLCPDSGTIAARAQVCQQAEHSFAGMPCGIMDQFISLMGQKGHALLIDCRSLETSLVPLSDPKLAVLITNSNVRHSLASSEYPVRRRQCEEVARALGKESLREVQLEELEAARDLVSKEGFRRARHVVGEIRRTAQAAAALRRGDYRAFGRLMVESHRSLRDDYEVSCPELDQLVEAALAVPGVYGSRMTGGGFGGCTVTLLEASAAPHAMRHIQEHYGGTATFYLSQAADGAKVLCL
Chain of Ubiquitin carboxyl-terminal hydrolase 1 (Homo sapiens) (O94782 whole entry, looked up): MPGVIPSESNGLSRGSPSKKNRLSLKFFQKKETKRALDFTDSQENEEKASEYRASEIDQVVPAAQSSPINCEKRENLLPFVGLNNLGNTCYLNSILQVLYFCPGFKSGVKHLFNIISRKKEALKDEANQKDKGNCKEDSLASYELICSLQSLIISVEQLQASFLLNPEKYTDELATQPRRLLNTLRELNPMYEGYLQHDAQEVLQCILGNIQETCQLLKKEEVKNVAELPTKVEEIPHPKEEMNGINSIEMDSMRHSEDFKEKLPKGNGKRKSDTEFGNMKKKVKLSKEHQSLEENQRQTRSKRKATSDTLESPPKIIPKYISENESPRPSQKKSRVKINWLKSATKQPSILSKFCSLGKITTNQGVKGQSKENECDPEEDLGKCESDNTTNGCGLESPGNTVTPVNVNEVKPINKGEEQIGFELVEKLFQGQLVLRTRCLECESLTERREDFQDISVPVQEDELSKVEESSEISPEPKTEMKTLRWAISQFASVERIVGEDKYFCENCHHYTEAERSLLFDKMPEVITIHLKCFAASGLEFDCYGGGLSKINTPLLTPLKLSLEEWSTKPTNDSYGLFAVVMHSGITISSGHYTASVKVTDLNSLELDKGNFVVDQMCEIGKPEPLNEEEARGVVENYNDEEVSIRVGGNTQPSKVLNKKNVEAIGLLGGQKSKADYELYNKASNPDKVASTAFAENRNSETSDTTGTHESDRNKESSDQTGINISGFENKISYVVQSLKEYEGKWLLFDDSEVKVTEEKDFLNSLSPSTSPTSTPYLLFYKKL
Chain of phosphoglycerate mutase (Leishmania major) (Q4Q090 1-553): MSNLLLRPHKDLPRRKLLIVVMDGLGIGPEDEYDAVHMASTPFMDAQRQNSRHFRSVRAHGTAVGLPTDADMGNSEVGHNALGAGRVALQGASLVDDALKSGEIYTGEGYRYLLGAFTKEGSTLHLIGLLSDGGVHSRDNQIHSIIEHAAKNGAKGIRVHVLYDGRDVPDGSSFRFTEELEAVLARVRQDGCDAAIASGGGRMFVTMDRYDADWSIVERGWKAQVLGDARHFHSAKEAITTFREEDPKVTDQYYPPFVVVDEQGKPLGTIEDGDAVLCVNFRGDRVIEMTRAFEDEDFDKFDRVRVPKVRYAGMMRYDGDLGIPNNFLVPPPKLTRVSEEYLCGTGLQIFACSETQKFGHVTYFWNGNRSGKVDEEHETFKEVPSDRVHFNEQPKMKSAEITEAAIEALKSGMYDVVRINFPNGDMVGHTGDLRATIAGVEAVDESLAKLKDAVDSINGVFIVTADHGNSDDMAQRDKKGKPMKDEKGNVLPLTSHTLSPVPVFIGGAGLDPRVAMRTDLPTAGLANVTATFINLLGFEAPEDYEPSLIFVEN
Chain of Peptidyl-prolyl cis-trans isomerase NIMA-interacting 1 (Homo sapiens) (Q13526 whole entry, looked up): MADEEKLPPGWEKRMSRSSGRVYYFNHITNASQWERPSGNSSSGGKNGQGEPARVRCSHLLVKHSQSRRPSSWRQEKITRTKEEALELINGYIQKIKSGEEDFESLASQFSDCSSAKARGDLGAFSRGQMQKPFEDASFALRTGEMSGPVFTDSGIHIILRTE

As to `CN(N=O)c1ccc(O)c(O)c1`, the result in [1] was inactive. The Potency entry in assay [2], in assay [5], in [7] and in assay [8] was “inactive” in each case. The Potency was 4.78 µM (active) in assay [3], 6.01 µM (active) in assay [4] and 22.4 µM (active) in [6].

On to `O=C1CC[C@@]2(O)C3Cc4ccc(O)c5c4C2(CCN3CC2CC2)[C@H]1O5` (stereo not given in full), for which, in assay [1], the result was inactive. For the same molecule, the Potency result in assay [2], in assay [3], in [4], in [5], in [6] and in assay [7] was “inactive” throughout. In addition, the Potency entry in assay [8] was “inactive”.

Consider `C/C(O)=C(\C#N)C(=O)Nc1cc(Br)ccc1Br`, for which the call in assay [1] was inactive. Moreover, the Potency result in [2], in assay [3], in assay [4], in assay [5], in assay [7] and in [8] was “inactive” throughout.

For `CCCn1c(C)c(C(=O)c2ccc3ccccc3c2)c2ccccc21`, the molecule was classed as inactive in assay [1]. The Potency result in assay [3], in assay [4], in [5] and in assay [8] was “inactive” each time.

On to `CNc1ccc2oc(C[C@H]3O[C@@]4(CC[C@H]3C)O[C@H]([C@H](C)C(=O)c3ccc[nH]3)[C@H](C)C[C@H]4C)nc2c1C(=O)O`, for which the molecule was called inactive in assay [1]. Besides, the Potency entry in assay [3], in assay [5] and in assay [6] was “inactive” each time. Besides, the Potency in assay [8] is 3.16 µM (active).

For `O=C1C=CC(=O)C=C1`, the Potency entry in [2], in assay [3], in assay [6], in assay [7] and in [8] was “inactive” in each case.

With `C=CCN1C[C@@H](C)N([C@H](c2ccc(C(=O)N(CC)CC)cc2)c2cccc(OC)c2)C[C@@H]1C`, the outcome in assay [1] and in [9] was inactive. The Potency result in [2], in assay [4], in [5], in [6], in assay [7] and in assay [8] was “inactive” each time.

On to `O=S1(=O)N(CCN2CC=C(c3c[nH]c4cc(F)ccc34)CC2)c2cccc3c2N1CCC3`, for which the result in assay [1] and in [9] was inactive. Further, the Potency result in assay [3], in [4], in assay [5] and in [6] was “inactive” each time.

For `Cc1c2ccncc2c(C)c2c1[nH]c1ccccc12`, in assay [1], the outcome was inactive. Also, the Potency entry in assay [3], in assay [5] and in assay [7] was “inactive” each time.

Take `CC(Cc1ccc(OCC(=O)O)cc1)NCC(O)c1cccc(Cl)c1` (stereo not given): the molecule was classed as inactive in assay [1]. For the same molecule, the Potency entry in assay [2], in [3], in assay [5], in assay [6] and in assay [8] was “inactive” in each case.

Consider `CCCC[N+]1(C)C2CC(OC(=O)[C@H](CO)c3ccccc3)CC1C1OC12` (stereo not given in full), for which the Potency entry in assay [3], in [4], in assay [5], in assay [6], in assay [7] and in assay [8] was “inactive” in each case. In assay [9], the outcome was inactive.

`CCCn1c(=O)c2[nH]c(C3CCCC3)nc2n(CCCOC(=O)c2ccc(S(=O)(=O)F)cc2)c1=O`: the outcome in assay [1] was inactive. In addition, the Potency result in assay [2], in [3], in assay [5], in [6], in assay [7] and in [8] was “inactive” throughout.

As to `COc1ccc2c(c1)/C(=C/c1cnc[nH]1)C(=O)N2`, the result in assay [1] and in [9] was inactive. In addition, the Potency result in [3], in [4] and in [6] was “inactive” throughout. Besides, the Potency in assay [8] was 2.82 µM (active).

For the molecule `COc1ccc2c(c1)c(CCN1CCOCC1)c(C)n2C(=O)c1cccc(Cl)c1Cl`, the Potency entry in assay [3], in assay [4] and in [5] was “inactive” throughout. For the same molecule, the outcome in assay [9] was inactive.

On to `C=CCN1CC[C@]23c4c5ccc(O)c4O[C@@H]2/C(=N/N=C2\CC[C@@]4(O)C6Cc7ccc(O)c8c7[C@@]4(CCN6CC=C)[C@@H]2O8)CC[C@@]3(O)C1C5`, for which the outcome in assay [1] was inactive. Also, the Potency result in [2], in assay [4], in assay [5] and in assay [6] was “inactive” in each case. Further, in [8], the Potency is 20 µM (active).

For `CCCN(CCC)CCc1ccc(O)c(O)c1`, the call in [1] was inactive. The Potency entry in assay [2], in [3], in assay [5], in assay [6], in assay [7] and in [8] was “inactive” in each case.

As to `Oc1ccc2c3c1O[C@H]1c4[nH]c5ccccc5c4C[C@@]4(O)C(C2)N(CC2CC2)CCC314` (stereo not given in full), the outcome in assay [1] and in [9] was inactive. Further, the Potency entry in [2], in assay [3] and in [5] was “inactive” throughout. The Potency in assay [8] is 17.8 µM (active).
